According to PubChem BioAssay:
Records with an inconclusive call do not appear. The source made the active and inactive calls.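 How the source made its calls, unless noted: active means compound that reduces growth-factor-driven endothelial tube area in a mixed cell culture, no cutoff stated; inactive means the rest.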 Peptide text beside a SMILES is read from it.

Key:
[1] = stimulators of insulin release from INS-1E, primary screen, cell-based, 5 mM glucose, NPC library (AID 1117329;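 active means compound raises insulin release from rat beta cells at 5 mM glucose, no numeric limit stated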); details: rat INS-1E insulin secretion, at 10 µM, stronger effect = higher value
[2] = growth inhibition of GSK3B-pretreated HCT116 cells – cell-based, CellTiter-Glo, 0.2 to 20 µM (AID 1117336;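 active means compounds lowering colon cancer cell viability after pretreatment blocking the GSK3B kinase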); details: HCT116 viability after GSK3B inhibitor, at 20 µM, stronger effect = higher value
[3] = inhibition of endothelial tube formation, primary screen, imaging, VEGF stimulated, CD31 staining, tube area, NPC library (AID 1117340); details: VEGF-stimulated ADSC/ECFC co-culture, at 10 µM, stronger effect = higher value
[4] = glucagon-like peptide 1 release enhancers, primary assay, NCI-H716 cell line, NPC library (AID 1117341;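 active means compound raises GLP1 secretion from the human gut endocrine cells, with no numeric limit stated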); details: NCI-H716 cells, at 10 µM, stronger effect = higher value
[5] = HCT116 colon cancer cell growth inhibition, primary screen, CellTiter-Glo luminescence, NPC library (AID 1117342;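 active means compounds that lower survival of HCT116 colon cancer cells in the luminescence readout, no numeric limit stated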); details: at 20 µM (top of the series)
[6] = CellTiter-Glo luminescent readout of SW480 viability loss, NPC library primary (AID 1117343;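 active means compounds that lower viability of the colon cancer cells in the luminescence readout, with no numeric limit stated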); details: CellTiter-Glo luminescence; at 20 µM (top of the series)
[7] = decreased DLD-1 cellular survival, CellTiter-Glo luminescent readout, NPC compound collection, primary HTS (AID 1117346;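 active means compounds that lower survival of DLD-1 colon cancer cells in the luminescence readout, no cutoff given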); details: DLD-1 viability, CellTiter-Glo luminescence; at 20 µM (top of the series)
[8] = target: 6-phosphogluconate dehydrogenase, decarboxylating (Homo sapiens) (UniProt P52209); assay: 6PGD enzyme inhibitors, primary screen, biochemical, human, recombinant enzyme, NADPH absorbance (AID 1159550;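 active means at least 20% inhibition of 6-phosphogluconate dehydrogenase activity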); details: recombinant 6PGD, NADPH absorbance 341 nm; at 10 µM; stronger effect = higher value
[9] = differential killing of epithelial or mesenchymal cells, primary screen, imaging, PC-3E GFP, TEM4-18 mCherry, co-culture (AID 1345086;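 active means compounds killing one labelled cell type while sparing the other, by normalised counts and ratio limits, not self-fluorescent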;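 on all read-outs here: cells exposed to compound for 72 h before imaging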;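 on red/green cell ratio (normalised): normalised mesenchymal count divided by normalised epithelial count so high means epithelial killing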); details: imaging cell counts, at 1 µM; for red/green cell ratio (normalised): actives lie on both sides, counts scaled to control wells, 1 = unselective
[10] = growth inhibition of DIPG glioma cells, dose response, cell-based, SU-DIPG-XVII, MIPE5.0, CellTiter-Glo, qHTS (AID 1347060; cut-off not given, nearly all actives have AC50 up to about 26 µM;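 on AC50: cells exposed to compound for 48 hours before viability readout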); details: SU-DIPG-XVII viability, CellTiter-Glo ATP luminescence
[11] = growth inhibition of DIPG glioma cells, dose response, cell-based, SU-DIPG-XIII, MIPE4.0, CellTiter-Glo, qHTS (AID 1347061; cut-off not given, nearly all actives have AC50 up to about 37 µM;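 further: cells exposed to compound for 48 hours before readout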); details: SU-DIPG-XIII viability, CellTiter-Glo ATP luminescence
[12] = growth inhibition of DIPG glioma cells, dose response, cell-based, JHH-DIPG-1, MIPE4.0, CellTiter-Glo, qHTS (AID 1347062; cut-off not given, nearly all actives have AC50 up to about 27 µM;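 on AC50: cells exposed to compound for two days before readout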); details: JHH-DIPG-1 viability, CellTiter-Glo ATP luminescence
[13] = growth inhibition of DIPG glioma cells, dose response, cell-based, SU-DIPG-IV, MIPE4.0, CellTiter-Glo, qHTS (AID 1347063; cut-off not given, nearly all actives have AC50 up to about 30 µM;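 further: compound exposure lasted 48 hours before the viability readout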); details: SU-DIPG-IV viability, CellTiter-Glo ATP luminescence
[14] = growth inhibition of DIPG glioma cells, dose response, cell-based, SU-DIPG-XIII, MIPE5.0, CellTiter-Glo, qHTS (AID 1347064; cut-off not given, nearly all actives have AC50 up to about 23 µM;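 on AC50: cells exposed to compound for 48 hours before the viability read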); details: SU-DIPG-XIII viability, CellTiter-Glo ATP luminescence
[15] = system: Aerobactin synthetase IucA (Klebsiella pneumoniae); assay: IucA aerobactin synthetase inhibitors, biochemical, Tocris library, absorbance (AID 1345561; call rule not given here;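 further: 100% = enzyme without compound and 0% = no enzyme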); details: purified IucA enzyme assay, absorbance (OD) read-out; stronger effect = lower value;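 tested at 8 µM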
[16] = measured here: epithelial PC-3E GFP cell survival
[17] = measured here: mesenchymal TEM4-18 mCherry cell survival

6-phosphogluconate dehydrogenase, decarboxylating (Homo sapiens), sequence (P52209 whole entry, looked up): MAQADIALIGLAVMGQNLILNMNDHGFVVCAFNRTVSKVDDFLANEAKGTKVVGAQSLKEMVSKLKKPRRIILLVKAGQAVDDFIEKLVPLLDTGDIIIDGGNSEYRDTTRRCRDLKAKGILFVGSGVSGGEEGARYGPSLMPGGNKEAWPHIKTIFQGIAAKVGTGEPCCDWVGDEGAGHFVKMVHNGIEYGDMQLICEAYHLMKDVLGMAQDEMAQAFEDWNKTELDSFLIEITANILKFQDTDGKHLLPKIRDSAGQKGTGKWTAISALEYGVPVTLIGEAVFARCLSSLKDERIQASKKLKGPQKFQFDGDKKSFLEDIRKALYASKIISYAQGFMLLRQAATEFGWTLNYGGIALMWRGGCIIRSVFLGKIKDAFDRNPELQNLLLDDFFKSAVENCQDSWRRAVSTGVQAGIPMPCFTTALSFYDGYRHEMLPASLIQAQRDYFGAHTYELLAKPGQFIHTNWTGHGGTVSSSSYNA

COC(=O)[C@H](Cc1ccccc1)NC(=O)[C@@H](N)CC(=O)O (H-Asp-Phe-OMe)
inactive: insulin secretion stimulation [1] 2.8% | viability decrease [2] -0.5% | tube area decrease [3] 6.5% | GLP1 secretion stimulation [4] 0.8% | inhibition of viability [5] 5% | viability decrease (inhibition) [6] -6.8% | viability decrease (inhibition) [7] 9.55% | inhibition [8] 10.8% | red/green cell ratio (normalised) [9] 1.23 | outcome [10] | outcome [11] | outcome [12] | outcome [13]
1.24: normalised cell number [9, 17]
1.01: normalised cell number [9, 16]

COC(=O)Nc1nc2ccc(S(=O)c3ccccc3)cc2[nH]1 (stereo not given)
inactive: insulin secretion stimulation [1] -2.4% | GLP1 secretion stimulation [4] 8% | inhibition [8] 17.4% | red/green cell ratio (normalised) [9] 0.97
0.95: normalised cell number [9, 17]
active: viability decrease [2] 93.5% | tube area decrease [3] 110% | inhibition of viability [5] 92.2% | viability decrease (inhibition) [6] 96% | viability decrease (inhibition) [7] 88% | AC50 [10] 18.6 µM
0.97: normalised cell number [9, 16]

CN(C)c1ccc(C(=C2C=CC(=[N+](C)C)C=C2)c2ccc(N(C)C)cc2)cc1
0.14: normalised cell number [9, 16]
0.5: normalised cell number [9, 17]
active: viability decrease [2] 104% | tube area decrease [3] 108% | inhibition of viability [5] 103% | viability decrease (inhibition) [6] 146% | viability decrease (inhibition) [7] 106% | red/green cell ratio (normalised) [9] 3.62 | AC50 [10] 1.48 µM | AC50 [11] 2.96 µM | AC50 [12] 0.235 µM | AC50 [13] 0.148 µM | AC50 [14] 1.48 µM
inactive: insulin secretion stimulation [1] -0.2% | GLP1 secretion stimulation [4] -16% | inhibition [8] 5.37%

Cn1cnc2c1c(=O)[nH]c(=O)n2C
0.9: normalised cell number [9, 17]
active: AC50 [11] 23.5 µM | AC50 [12] 23.5 µM | AC50 [13] 10.5 µM
inactive: insulin secretion stimulation [1] 2.3% | viability decrease [2] 5% | tube area decrease [3] 15.1% | GLP1 secretion stimulation [4] -0.4% | inhibition of viability [5] 6.3% | viability decrease (inhibition) [6] -8.1% | viability decrease (inhibition) [7] -19.1% | inhibition [8] -1.33% | red/green cell ratio (normalised) [9] 0.94 | outcome [10] | outcome [14]
0.96: normalised cell number [9, 16]

NNc1nncc2ccccc12
inactive: insulin secretion stimulation [1] -1.2% | viability decrease [2] -10.3% | tube area decrease [3] 5.9% | GLP1 secretion stimulation [4] 5.2% | inhibition of viability [5] 4.9% | viability decrease (inhibition) [6] 4.9% | viability decrease (inhibition) [7] -2.1% | inhibition [8] 15.4% | red/green cell ratio (normalised) [9] 1.11 | outcome [10] | outcome [11] | outcome [13]
1.26: normalised cell number [9, 17]
1.13: normalised cell number [9, 16]

CN1C(C(=O)Nc2ccccn2)=C(O)c2sccc2S1(=O)=O
1.14: normalised cell number [9, 16]
0.93: normalised cell number [9, 17]
inactive: insulin secretion stimulation [1] 1.6% | viability decrease [2] -17.8% | tube area decrease [3] 2.6% | GLP1 secretion stimulation [4] 0.4% | inhibition of viability [5] 8.2% | viability decrease (inhibition) [6] 13.4% | viability decrease (inhibition) [7] -0.2% | inhibition [8] -2.82% | red/green cell ratio (normalised) [9] 0.82 | outcome [10] | outcome [11] | outcome [12] | outcome [13] | outcome [14]

CN(C)CCc1c[nH]c2ccc(CS(=O)(=O)N3CCCC3)cc12
0.96: normalised cell number [9, 16]
1.02: normalised cell number [9, 17]
inactive: insulin secretion stimulation [1] 2.7% | viability decrease [2] -11% | tube area decrease [3] 8.7% | GLP1 secretion stimulation [4] 1.2% | inhibition of viability [5] 1.33% | viability decrease (inhibition) [6] 28.9% | viability decrease (inhibition) [7] -7.1% | inhibition [8] -1.67% | red/green cell ratio (normalised) [9] 1.06 | outcome [10] | outcome [11] | outcome [12]

CC1(C)NC(=O)N(c2ccc([N+](=O)[O-])c(C(F)(F)F)c2)C1=O
1.25: normalised cell number [9, 16]
inactive: insulin secretion stimulation [1] 0.7% | viability decrease [2] -16.7% | tube area decrease [3] 6.9% | GLP1 secretion stimulation [4] -1.4% | inhibition of viability [5] 8.8% | viability decrease (inhibition) [6] 18.3% | viability decrease (inhibition) [7] -16.7% | inhibition [8] 9.97% | red/green cell ratio (normalised) [9] 1.15 | remaining activity [15] 120% | outcome [12] | outcome [13] | outcome [14]
1.43: normalised cell number [9, 17]

COc1ccc2cc3[n+](cc2c1OC)CCc1cc2c(cc1-3)OCO2
inactive: insulin secretion stimulation [1] 1.05% | GLP1 secretion stimulation [4] 0.3% | viability decrease (inhibition) [6] 33.2% | inhibition [8] 10.3% | red/green cell ratio (normalised) [9] 0.81
active: viability decrease [2] 57.5% | tube area decrease [3] 57.3% | inhibition of viability [5] 84% | viability decrease (inhibition) [7] 62.7% | AC50 [10] 18.6 µM | AC50 [12] 4.18 µM | AC50 [14] 16.6 µM
0.85: normalised cell number [9, 16]
0.69: normalised cell number [9, 17]

NC(CO)C(=O)NNCc1ccc(O)c(O)c1O (stereo not given)
inactive: insulin secretion stimulation [1] 2.2% | tube area decrease [3] -12.6% | GLP1 secretion stimulation [4] 8.5% | inhibition [8] -10.3% | red/green cell ratio (normalised) [9] 1.1 | outcome [10] | outcome [11] | outcome [12] | outcome [13] | outcome [14]
1.12: normalised cell number [9, 16]
active: viability decrease [2] 55.6% | inhibition of viability [5] 84.4% | viability decrease (inhibition) [6] 145% | viability decrease (inhibition) [7] 103%
1.23: normalised cell number [9, 17]

COc1ccc2c(c1)c(CC(=O)OCC(=O)O)c(C)n2C(=O)c1ccc(Cl)cc1
0.91: normalised cell number [9, 17]
1.18: normalised cell number [9, 16]
inactive: insulin secretion stimulation [1] 2.2% | viability decrease [2] 4.9% | tube area decrease [3] -5.2% | GLP1 secretion stimulation [4] -2.5% | inhibition of viability [5] 12.8% | viability decrease (inhibition) [6] 33.3% | viability decrease (inhibition) [7] 0.1% | inhibition [8] -4.54% | red/green cell ratio (normalised) [9] 0.77 | outcome [11] | outcome [12] | outcome [13]

CC(C)COCC(CN(Cc1ccccc1)c1ccccc1)N1CCCC1 (stereo not given)
1.18: normalised cell number [9, 17]
inactive: insulin secretion stimulation [1] 4.8% | tube area decrease [3] 32.8% | GLP1 secretion stimulation [4] 4.3% | inhibition [8] 1.94% | red/green cell ratio (normalised) [9] 1.11
1.06: normalised cell number [9, 16]
active: viability decrease [2] 98% | inhibition of viability [5] 105% | viability decrease (inhibition) [6] 117% | viability decrease (inhibition) [7] 97% | AC50 [10] 20.9 µM | AC50 [14] 14.8 µM
